The whole screen tested about 260,000 compounds, of which about 1,500 (0.58%) were called active. Another 5% or so got no clear call; they are omitted.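 How the source made its calls: active means inhibition above a set limit at one or more doses, reproduced on every date tested; inconclusive means results disagree between test dates, or hit never tested in dose response; inactive means the rest.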 These entries were drawn from the full list. Results with a measured potency or affinity are listed apart.
These molecules were tested against Virion infectivity factor (Human immunodeficiency virus type 1 group M subtype B (isolate BH10)) + Virion infectivity factor (Human immunodeficiency virus type 1 group M subtype B (isolate BRU/LAI)) + Virion infectivity factor (Human immunodeficiency virus type 1 group M subtype B (isolate PCV12)) + Virion infectivity factor (Human immunodeficiency virus type 1 group M subtype B (isolate HXB2)) + DNA dC->dU-editing enzyme APOBEC-3G (Homo sapiens) (UniProt P69720+P69721+P69722+P69723+Q9HC16) (assay: HIV-1 Vif–A3G interaction blockers – biochemical, TR-FRET, GST-Vif 1-94, biotin-A3G peptide, dose response retest, primary screen (AID 1117319;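 further: Vif residues 1-94 fused to GST binding biotinylated APOBEC3G peptide 110-148; 0% = full assay without inhibitor and 100% = GST in place of GST-Vif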)). Conditions: TR-FRET GST-Vif / biotin-A3G peptide binding; active compounds read high.

| Compound | inhibition |
| --- | --- |
| CC1(C)CC(=O)C(C=NCCCN2CCOCC2)=C(O)C1 | -5.25% (inactive) |
| CCc1cc2ccc(OC)cc2nc1SCC(=O)NNC(=O)c1ccco1 | -10% (inactive) |
| Cc1ccc(NC(=S)N(CCCN2CCOCC2)Cc2ccco2)cc1C | -0.03% (inactive) |
| CN(C)c1ccc(/C=C2\C(=N)N3C(=NC2=O)Sc2cc(S(C)(=O)=O)ccc23)cc1 | -44.5% (inactive) |
| COc1ccc(/C=C2/C(=N)N3C(=NC2=O)Sc2cc(S(C)(=O)=O)ccc23)cc1OC | -1.27% (inactive) |
| O=C(NCc1nnc(SCC(=O)N2CCc3ccccc32)o1)c1ccco1 | 1.79% (inactive) |
| Cc1cccc(NCC(=O)N/N=C\c2c[nH]c3ccccc23)c1 | 21.4% (inactive) |
| Cc1nc(N)sc1C(=O)N/N=C/c1cccnc1 | 3.64% (inactive) |
| CCC(=O)Nc1ncc2c(n1)CC(c1ccco1)CC2=O (stereo unspecified) | 31.8% (inactive) |
| O=C(CSc1nnnn1-c1ccccc1)Nc1ncc2c(n1)CC(c1ccccc1)CC2=O (stereo unspecified) | 2.52% (inactive) |
| Cc1cccc(Nc2ncc3c(n2)CC(c2ccco2)CC3=O)c1 (stereo unspecified) | 3.03% (inactive) |
| Cc1ccc(Nc2ncc3c(n2)CC(c2ccco2)CC3=O)c(C)c1 (stereo unspecified) | 18.1% (inactive) |
| CC(C(=O)NC1=NCCS1)(C(F)(F)F)C(F)(F)F | -4.2% (inactive) |
| COc1ccc(CCNC(=O)CCCc2ccccc2)cc1OC | 1% (inactive) |
| Cc1ccc(C)c(OCC(=O)Nn2c(C)nc3ccccc3c2=O)c1 | -5.76% (inactive) |
| C=CCn1c(C)c(C(C)=O)c(N2CCOCC2)nc1=S | 5.16% (inactive) |
| C=CCn1c(C)c(C(C)=O)c(N2CCCC2)nc1=S | 1.72% (inactive) |
| O=C(NCC1CCCO1)c1ccc2nc(N3CCCCC3)sc2c1 (stereo unspecified) | 1.36% (inactive) |
| CC(Oc1ccc(Br)cc1)C(=O)Nc1ccncc1 (stereo unspecified) | -0.96% (inactive) |
| COc1ccc(CNC(=O)c2cc(=O)c3ccccc3o2)cc1 | 4.03% (inactive) |
| O=C(NNc1nc2c(F)cccc2s1)c1cc(=O)c2ccccc2o1 | 21.6% (inactive) |
| O=S(=O)(c1cccc(F)c1)N1CCN(C(=S)NCc2ccccc2)CC1 | -4.04% (inactive) |
| O=C(OCc1csc(-c2ccccc2)n1)c1ccc(O)cc1 | -8.63% (inactive) |
| O=C1c2ccccc2C(=O)N1CCCON1C(=O)c2ccccc2C1=O | -6.06% (inactive) |

| Compound | inhibition |
| --- | --- |
| O=C1c2ccccc2C(=O)N1CCCCON1C(=O)c2ccccc2C1=O | -9.96% (inactive) |
| CCC(C)NC(=O)C(Cc1ccccc1)NS(=O)(=O)c1ccc2c(c1)CCC(=O)N2 (stereo unspecified) | -0.93% (inactive) |
| CCC(=O)NCc1c(Cl)cccc1-n1cccc1 | -0.31% (inactive) |
| CC(C)=CC(=O)NCc1c(Cl)cccc1-n1cccc1 | -7.14% (inactive) |
| CC(C)(C)c1cc(CCC(=O)N2CCNCC2)c(C(C)(C)C)cc1O | -5.87% (inactive) |
| Cc1ccc(S(=O)(=O)N2CCN(C(=O)c3cccc(-n4cccc4)c3)CC2)cc1 | 13.6% (inactive) |
| O=C(c1cccc(-n2cccc2)c1)N1CCN(S(=O)(=O)c2ccccc2Br)CC1 | -0.78% (inactive) |
| CCc1cccc2c(SCC(=O)NCC3CCCO3)nc(-c3ccc(F)cc3)nc12 (stereo unspecified) | -2.63% (inactive) |
| O=C(NCCn1cc(SCc2ccccc2F)c2ccccc21)c1c(F)cccc1F | 23.7% (inactive) |
| CCN(CC)c1ccc(/C=N/N2C(=O)c3ccccc3C2=O)cc1 | 0.19% (inactive) |
| CSc1ccc(/C=N/n2c(C)cc(C)cc2=O)cc1 | -2.42% (inactive) |
| CC(C(=O)OCC(=O)N(C)C1(C#N)CCCCC1)N1C(=O)c2ccccc2C1=O (stereo unspecified) | -0.19% (inactive) |
| O=C1c2ccccc2CC1Sc1nnc(-c2ccncc2)o1 (stereo unspecified) | 8.68% (inactive) |
| Fc1ccc(CSc2nnc(-c3ccccn3)o2)cc1 | -5.79% (inactive) |
| COc1ccc(N=C2SC(C(=O)Nc3ccc(C(=O)O)cc3)CC(=O)N2Cc2cccs2)cc1 (stereo unspecified) | -11.4% (inactive) |
| Cc1ccc(C)c(NC(=O)C2CCN(S(=O)(=O)c3ccc4c(c3)NC(=O)CO4)CC2)c1 | -1.93% (inactive) |
| Cc1ccc(C(=O)CSc2nnc(-c3ccco3)n2C)cc1 | 11.4% (inactive) |
| COc1ccc(C(=O)CSc2nnc(-c3ccco3)n2C)cc1 | 7.51% (inactive) |
| O=C(OC(C(=O)NCc1ccco1)c1ccc(Cl)cc1)c1cccs1 (stereo unspecified) | 4.09% (inactive) |
| CC(C)(C)NC(=O)C(c1ccc(O)cc1)N(C(=O)CCC(=O)Nc1ccccn1)c1ccc(F)cc1 (stereo unspecified) | 16.4% (inactive) |
| O=C(Nc1ccc2nsnc2c1)N1CCCCCC1 | 21.1% (inactive) |
| CCOC(=O)C1CCN(C(=O)Nc2ccc3nc(C)c(C)nc3c2)CC1 | 8.59% (inactive) |
| Cc1nc2ccc(NC(=O)N3CCCCC3)cc2nc1C | 1.22% (inactive) |
| CCOC(=O)C1CCN(C(=O)Nc2ccc3nccnc3c2)CC1 | -4.96% (inactive) |

| Compound | inhibition |
| --- | --- |
| CCn1nnnc1NC(=O)c1cc(Cl)c(OC)c(Cl)c1 | 0.23% (inactive) |
| Cc1noc(C(=O)NCC2CCCO2)c1Cl (stereo unspecified) | 2.96% (inactive) |
| COc1ccc(-n2nnc3c(SCC(=O)OCc4ccccc4)ncnc32)cc1 | 0.84% (inactive) |
| C=CCNC(=O)O/N=C/c1csc([N+](=O)[O-])c1 | -6.03% (inactive) |
| CC(C)(C)c1ccc(C(=O)N/N=C/c2ccc(OCCCF)cc2)cc1 | -1.58% (inactive) |
| CCOc1ccccc1NCN1C(=O)c2ccccc2C1=O | -5.06% (inactive) |
| CCOc1ccc(NC2=CC(=O)C(=O)c3ccccc32)cc1 | 3.36% (inactive) |
| O=C(NC(=S)Nc1ccccc1O)c1cccnc1 | -2.04% (inactive) |
| COc1ccccc1NC(=O)c1oc2ccccc2c1C | -8.43% (inactive) |
| COc1ccc(NC(=O)c2oc3ccccc3c2C)c(OC)c1 | 3.61% (inactive) |
| Cc1nn(-c2cccc(Cl)c2)nc1C(=O)Nc1cccc(C(=O)NC2CC2)c1 | -8.35% (inactive) |
| O=[N+]([O-])c1cccc(N=Nc2ccc(O)cc2O)c1 | 5.74% (inactive) |
| O=[N+]([O-])c1ccc(N=Nc2ccc(O)cc2O)cc1 | 27.8% (inactive) |
| Oc1ccc(N=Nc2ccc3c(c2)OCCO3)c(O)c1 | 6.46% (inactive) |
| Oc1ccc(N=Nc2ccc(Br)cc2)c(O)c1 | -5.68% (inactive) |
| Clc1cccc(CSc2nnc(-c3c[nH]c4ccccc34)o2)c1 | -5.82% (inactive) |
| Cc1ccc(-c2nc(C#N)c(N3CCCCC3)o2)cc1 | -10.2% (inactive) |
| CC(=O)N1CCc2ccc(NC(=O)c3c(-c4c(Cl)cccc4Cl)noc3C)cc21 | -4.69% (inactive) |
| O=[N+]([O-])c1ccc2nc(C3CCCCC3)[nH]c2c1 | -11.7% (inactive) |
| COc1cccc(C(=O)Nc2ccc3nc(N4CCOCC4)cc(C)c3c2)c1 | -4.42% (inactive) |
| CN(C)/C=C/C(=O)c1ccc(Br)cc1 | -1.28% (inactive) |
| O=C(NCCO)C1COc2ccccc2O1 (stereo unspecified) | -2.17% (inactive) |
| O=C(CSc1nnnn1C1CC1)N1CCN(c2ccccc2F)CC1 | -1.62% (inactive) |
| On1nnc2c3ccccc3c3ccccc3c21 | 0.98% (inactive) |

| Compound | inhibition |
| --- | --- |
| O=C(O)C1CCCCN1C(=O)c1ccc(S(=O)(=O)N2CCCCCC2)cc1 (stereo unspecified) | -3.6% (inactive) |
| COc1cc2c(cc1OC)C(=O)CCC2 | -1.94% (inactive) |
| COc1ccc2c(c1)CCCC(Br)C2=O (stereo unspecified) | 11.8% (inactive) |
| O=C(O)c1cccc2c1C(=O)c1ccc(N3CCN(Cc4ccc5c(c4)OCO5)CC3)cc1S2(=O)=O | 1.13% (inactive) |
| Cc1cccc2cc(CN(CCCO)C(=O)Nc3ccc(Cl)cc3)c(=O)[nH]c12 | 13.2% (inactive) |
| C/C(=N\NC(=O)c1cc(C2CC2)nc2ccccc12)c1ccc(C)s1 | 5.05% (inactive) |
| Cc1c(N=C2C=CC(=O)c3ccccc32)c(=O)n(-c2ccccc2)n1C | 25% (inactive) |
| CCC(C)C1=CC(=Nc2c(C)n(C)n(-c3ccccc3)c2=O)C=C(C(C)CC)C1=O (stereo unspecified) | 9.76% (inactive) |
| CC1=CC(=Nc2c(C)n(C)n(-c3ccccc3)c2=O)C=C(C)C1=O | 16.9% (inactive) |
| Cc1c(N=c2c(=O)c3ccccc3c2=O)c(=O)n(-c2ccccc2)n1C | 23.7% (inactive) |
| CC(=O)NC1=NN(C(C)=O)C(C)(c2cccs2)S1 (stereo unspecified) | 2.86% (inactive) |
| Cc1cc(=O)oc2cc(NC(=O)c3ccnn3C)ccc12 | -5.65% (inactive) |
| Cc1ccc(C)c(Cn2nnc3c(=O)[nH]c(C4CCN(S(=O)(=O)c5ccc(S(=O)(=O)NC6CC6)cc5)CC4)nc32)c1 | -11.5% (inactive) |
| O=C(CN1CCN(S(=O)(=O)c2ccc(Cl)cc2)CC1)NCc1cccs1 | 0.29% (inactive) |
| O=C(CN1CCN(S(=O)(=O)c2ccc(Cl)s2)CC1)N1CCOCC1 | 7.26% (inactive) |
| CC(C)Nc1nc(-c2ccccc2)nnc1-c1ccccc1 | -7.57% (inactive) |
| O=C(O)/C=C/C(=O)Nc1ccc(SC(F)(F)C(F)(F)C(F)(F)F)cc1 | -1.48% (inactive) |
| CCN(CC)CCN1C(=O)c2ccccc2NC1c1ccc(C)cc1 (stereo unspecified) | 0.09% (inactive) |
| CCN(CC)CCN1C(=O)c2ccccc2NC1c1ccc(F)cc1 (stereo unspecified) | 1.63% (inactive) |
| CC/C(C)=N/Nc1ccc(S(=O)(=O)N2CCCC2)cc1[N+](=O)[O-] | 0.9% (inactive) |
| CC1CCCN(C(=O)c2ccc(CNc3c(N4CCCCC4)c(=O)c3=O)cc2)C1 (stereo unspecified) | 4.47% (inactive) |
| CC1CCN(C(=O)c2ccc(CNc3c(N4CCCC4)c(=O)c3=O)cc2)CC1 | 5.36% (inactive) |
| Cn1c(N)c(C(=O)COC(=O)C2CCCC2)c(=O)n(C)c1=O | 0.6% (inactive) |
| Cn1c(N)c(C(=O)COC(=O)C2CCC(C(C)(C)C)CC2)c(=O)n(C)c1=O (stereo unspecified) | 15.1% (inactive) |
